Screens (PubChem)
MazF activator = MazEF (E. coli) toxin RNase activation; 350,000 tested, 0.32% active; FAM/BHQ RNA-DNA oligo cleavage fluorescence, 5 h; P0AE70; activation, % at 20 µM; AID 504720; in the data active = activation above about 50%
BoNT F protease = BoNT F light chain protease inhibition. AID 588497. 360,000 tested, 0.22% active. inhibition, % at 10 µM. Multiplex microsphere protease cleavage assay, flow cytometry; in the data active = inhibition above about 35%, passing the limit was not always enough; inconclusive = no clear call, values can overlap the other calls; also: plate controls were buffer without enzyme for full effect and enzyme alone for no effect
BoNT A protease = BoNT A light chain protease inhibition | inhibition, % at 10 µM | multiplex microsphere protease substrate cleavage, flow cytometry | 360,000 tested, 0.17% active; also: plate controls were buffer without enzyme for full effect and enzyme alone for no effect
Bead autofluor = flagged as autofluorescent in microsphere protease counterscreen | compound autofluorescence counterscreen, microsphere flow cytometry; hits give high values | fluorescence intensity (test concentration not listed) | 360,000 tested, 3.1% active; in the data active = fluorescence intensity above about 16000; inconclusive = no clear call, values can overlap the other calls
Anthrax LF inh2 = blocks Bacillus anthracis lethal factor protease; P15917; multiplex microsphere protease cleavage assay, LF; inhibition, % at 10 µM; 360,000 tested, 0.12% active; also: plate controls were buffer without enzyme for full effect and enzyme alone for no effect
Starred values were filed as active, the others as inactive. Only some compounds are listed: those with a hit (about 3.7% of all), similar ones and a draw of the others. Rule as the data show it, unless noted: active = inhibition above about 30%; inconclusive = no clear call, values can overlap the other calls; inactive = below that.

For COc1cccc2c3c(c(C)nc12)CCN3c1ccccc1 the results were MazF activator 11.5, BoNT F protease 3.5, BoNT A protease -0.5, Bead autofluor 4647 and Anthrax LF inh2 -3.7.
O=S(=O)(Cc1ccccc1)N1CCN(C/C=C/c2ccccc2)CC1 was read as MazF activator 2.9, BoNT F protease -8.5, BoNT A protease -4.7, Bead autofluor 25473* and Anthrax LF inh2 -0.9.
O=C(CSCCO)Nc1cccc2ccccc12 was read as MazF activator 1.7, BoNT F protease -4.5, BoNT A protease inconclusive, Bead autofluor 22778* and Anthrax LF inh2 -3.3.
Screening CCCc1c(-c2ccc(F)cc2)ncn1Cc1ccccc1OC returned BoNT F protease -6.6, BoNT A protease -0.6, Bead autofluor 5713 and Anthrax LF inh2 -6.0.
For CCN(CC)S(=O)(=O)c1cccc(-c2nnc(SCC(=O)NC3CCCC3)n2N)c1 the results were MazF activator 5.2, BoNT F protease -5.5, BoNT A protease -2.9, Bead autofluor 20557* and Anthrax LF inh2 -3.2.
For COC(=O)[C@H](CC(C)C)NC(=O)/C=C/[C@H]1O[C@@H](n2ccc(=O)[nH]c2=O)[C@H](O)[C@@H]1O the results were BoNT F protease -7.7, BoNT A protease -1.4, Bead autofluor 5694 and Anthrax LF inh2 1.5.
Screening Cc1ccc(-c2cc(C(=O)NCc3ccco3)no2)cc1 returned MazF activator -3.9, BoNT F protease -15.4, BoNT A protease inconclusive, Bead autofluor 8560 and Anthrax LF inh2 -7.9.
Screening O=C(Cc1ccc2ccccc2c1)NC(Cc1ccccc1)C(=O)O (stereo not drawn) returned MazF activator 1.5, BoNT F protease -7.8, BoNT A protease -0.6, Bead autofluor 3021 and Anthrax LF inh2 0.7.
Screening CC(C)c1nc2oc3ccccc3c(=O)c2c(=O)n1-c1ccccc1 returned MazF activator 5.9, BoNT F protease 4.5, BoNT A protease 6.0, Bead autofluor 17355* and Anthrax LF inh2 -17.4.
Screening O=c1c2ccccc2nc(/C=C/c2ccccc2)n1-c1ccc(O)cc1 returned MazF activator 17.4, BoNT F protease -64.2, BoNT A protease -0.9, Bead autofluor 3440 and Anthrax LF inh2 3.8.
`C[C@H](CO)N1C[C@H](C)[C@@H](CN(C)S(=O)(=O)c2ccccc2F)Oc2ncc(C#Cc3cccnc3)cc2C1=O` gave MazF activator 3.8, BoNT F protease -9.1, BoNT A protease -0.2, Bead autofluor 3490 and Anthrax LF inh2 -3.7.
`CCN(CC)CCCNC(=O)Cn1nc(-c2ccccc2)ccc1=O` gave MazF activator -3.8, BoNT F protease -0.3, BoNT A protease 1.4, Bead autofluor 20162* and Anthrax LF inh2 -1.9.
Screening Cc1ccc([N+](=O)[O-])cc1NC(=S)NC(=O)CC(C)(C)C returned MazF activator 5.6, BoNT F protease 1.2, BoNT A protease 1.5, Bead autofluor 19100* and Anthrax LF inh2 0.8.
For O=C(Nc1cc([N+](=O)[O-])ccc1N1CCCC1)c1ccccc1 the results were MazF activator 12.7, BoNT F protease -0.7, BoNT A protease 0.0, Bead autofluor 4138 and Anthrax LF inh2 -3.2.
Cc1nc2ncnn2c(N2CCN(c3cccc(C(F)(F)F)c3)CC2)c1C was read as MazF activator 0.5, BoNT F protease 0.7, BoNT A protease 0.9, Bead autofluor 22031* and Anthrax LF inh2 0.7.
CNS(=O)(=O)c1ccc(CNC[C@H]2O[C@@H](n3cnc4c(=O)[nH]c(N)nc43)[C@H](O)[C@@H]2O)cc1 was read as BoNT F protease -5.7, BoNT A protease -1.0, Bead autofluor 5532 and Anthrax LF inh2 -0.2.
COc1ccc(Cn2c(-c3ccccc3C)nc3c(c(=O)c4ccccc4n3C)c2=O)cc1 was read as MazF activator 67.0*, BoNT F protease -2.8, BoNT A protease -1.6, Bead autofluor 4314 and Anthrax LF inh2 1.7.
Screening COc1cc(CCC(N)c2cccc(O)c2)cc(OC)c1OC (stereo not drawn) returned MazF activator 8.0, BoNT F protease 2.0, BoNT A protease 0.6, Bead autofluor 3966 and Anthrax LF inh2 1.7.
CC(=O)c1cccc(-c2ccnc3c2CC(C(=O)Nc2cccc(OC(F)(F)F)c2)O3)c1 (stereo not drawn) was read as BoNT F protease 4.6, BoNT A protease 0.0, Bead autofluor 3255 and Anthrax LF inh2 -3.6.
For COc1cc(NC(=O)c2cc(-c3ccccc3Cl)on2)cc(OC)c1OC the results were MazF activator -7.3, BoNT F protease inconclusive, BoNT A protease -2.2, Bead autofluor 4372 and Anthrax LF inh2 -3.6.
CCNC(=O)CC1C(=O)N(c2ccc(C)cc2)C(=O)N1CCc1ccc(OC)c(OC)c1 (stereo not drawn) was read as MazF activator 2.5, BoNT F protease 8.5, BoNT A protease 0.7, Bead autofluor 9404 and Anthrax LF inh2 0.9.
`COc1ccc(-c2c(N)cnc(C(=O)O)c2C)c(OCc2ccccc2)c1OC` gave MazF activator 6.1, BoNT F protease -0.8, BoNT A protease -1.3, Bead autofluor 3130 and Anthrax LF inh2 -2.9.
`CCc1ccccc1Oc1nc(NC(C)C)nc2ccsc12` gave BoNT F protease -3.5, BoNT A protease -0.2, Bead autofluor 4045 and Anthrax LF inh2 -8.0.
For Cc1ocnc1C(=O)Nc1ccc(Cl)cc1 the results were MazF activator 3.0, BoNT F protease -4.2, BoNT A protease -1.7, Bead autofluor 20071* and Anthrax LF inh2 -6.3.
Screening Clc1cccc(OCCN2CCOCC2)c1 returned MazF activator -3.9, BoNT F protease -3.1, BoNT A protease 0.1, Bead autofluor 16577* and Anthrax LF inh2 -2.4.
For O=c1cc(-c2ccccc2)oc2c1CCCC2 the results were BoNT F protease -3.1, BoNT A protease -0.8, Bead autofluor 6061 and Anthrax LF inh2 -3.1.
`COc1cccc(-c2nnc3n2N=C(c2cc(OC)ccc2OC)CS3)c1` gave MazF activator -2.8, BoNT F protease -5.4, BoNT A protease 0.0, Bead autofluor 5429 and Anthrax LF inh2 4.3.
`O=C(CCc1ccccc1)Nc1ccc(NC(=O)c2ccco2)cc1` gave MazF activator 2.3, BoNT F protease -6.7, BoNT A protease -0.8, Bead autofluor 9258 and Anthrax LF inh2 -3.7.
O=C(CN1C(=O)CC(c2ccco2)Sc2ccccc21)NCC1CCCO1 (stereo not drawn) was read as MazF activator -6.0, BoNT F protease 0.5, BoNT A protease inconclusive, Bead autofluor 23515* and Anthrax LF inh2 -7.5.
Screening COc1cccc(OC)c1OCCCSc1nc(C)cc(=O)[nH]1 returned MazF activator 6.8, BoNT F protease 4.2, BoNT A protease 2.6, Bead autofluor 22471* and Anthrax LF inh2 -0.7.
For CC(=O)Nc1ccc(OCC(O)CNC2CCCC2)cc1 (stereo not drawn) the results were MazF activator 3.1, BoNT F protease -9.6, BoNT A protease inconclusive, Bead autofluor 23804* and Anthrax LF inh2 -0.3.
